# Source: PubChem
# A selection: hits, their analogues and other compounds. The true share with any hit is near 7.3%.
# ELG1 genotox – genotoxicity induction in ELG1-luciferase HEK293T cells | HEK293T ELG1-luciferase reporter, luminescence, 16 h | Potency, µM (series often up to 46 µM), inactives show top-dose activity change, positive = activation, actives largely listed as activators | 330,000 tested, 1.3% active | AID 504466; note: % of control where 0% means no effect; nearly all actives have a fitted effect of over 60% in size
#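 HEK293T cells expressing luciferase-tagged ELG1 were exposed to compound or DMSO vehicle for 16 hr at 37 °C and 5% CO2. Luciferase activity was then measured with ONE-Glo after 30 min at room temperature.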
# Rab9 prom act – Rab9 promoter activation; Huh7 Rab9 promoter-luciferase reporter, luminescence, 24 h; Potency, µM (doses to about 9.22 µM), for inactives: at the highest dose activation, negative = inhibition, actives largely listed as activators; 320,000 tested, 2.8% active; AID 485297; note: % of control where 0% means no effect; nearly all actives have a fitted effect of over 60% in size
#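 Luminescence from Amplite-detected luciferase (10 minutes, ambient) reports Rab9 promoter activation. Before that, stable Rab9-luciferase Huh7 cells (1500/well, reduced-serum OP-MEM I plus 10% FBS) were exposed to compound for 24 hours at 37C.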
# SMN2 splice enh – enhancers of SMN2 splice variant expression; HEK293 SMN2-luciferase splicing reporter, luminescence, 30-36 h; Potency, µM (highest dose often 46.1 µM), for inactives: at the highest dose activity change, positive = activation, actives largely listed as activators; 210,000 tested, 2.8% active; AID 1458; note: % of control where 0% means no effect; nearly all actives have a fitted effect of over 55% in size
#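 HEK293 cells carry an SMN2 minigene-luciferase reporter in which exon 7 inclusion puts luciferase in frame. Cells were seeded at 2000 cells/well, attached for 10-12 hours, then exposed to compounds for 30-36 hours at 37C before ONE-Glo luminescence.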
# FLuc modulator – inhibits or activates purified firefly luciferase, miR-21 counter-screen | purified FLuc, Km substrates, luminescence inhibition | 360,000 tested, 6.9% active | P08659 | Potency, µM (top dose mostly 57.5 µM), for the others: at the highest dose activity change, negative = inhibition, most hits filed as inhibitors;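 note: plate controls were vehicle for no effect and reference inhibitor for full effect; nearly all actives have a fitted effect of over 55% in size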
# Target sequence (P08659 whole entry, looked up): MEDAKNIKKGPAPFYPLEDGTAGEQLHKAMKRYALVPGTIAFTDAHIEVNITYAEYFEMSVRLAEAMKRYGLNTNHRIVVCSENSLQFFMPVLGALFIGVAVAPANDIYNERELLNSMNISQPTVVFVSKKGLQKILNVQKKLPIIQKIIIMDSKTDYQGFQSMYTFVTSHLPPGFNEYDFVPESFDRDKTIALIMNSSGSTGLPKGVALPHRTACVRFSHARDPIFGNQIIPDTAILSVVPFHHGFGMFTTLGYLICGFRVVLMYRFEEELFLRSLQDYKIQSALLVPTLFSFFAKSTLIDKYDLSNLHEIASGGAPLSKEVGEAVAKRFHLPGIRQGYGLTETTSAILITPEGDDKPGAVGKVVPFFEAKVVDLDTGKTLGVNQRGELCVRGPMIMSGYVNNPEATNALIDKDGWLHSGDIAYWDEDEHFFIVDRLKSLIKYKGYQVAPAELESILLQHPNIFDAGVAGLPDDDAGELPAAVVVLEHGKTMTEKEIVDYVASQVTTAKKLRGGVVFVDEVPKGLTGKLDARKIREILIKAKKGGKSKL
#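 Purified P. pyralis luciferase, 10 nM final, with Km-level 10 uM D-luciferin and 10 uM ATP in 50 mM Tris acetate pH 7.5, 10 mM Mg acetate, 0.01% Tween-20, 0.05% BSA; 6-point qHTS titration about 60 µM downward; luminescence read.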
# NPC1 promoter act – NPC1 promoter activation; Huh7 NPC1 promoter luciferase reporter, 24 h; 320,000 tested, 2.4% active; Potency, µM (highest dose often 9.22 µM), for inactives: at the top dose activation, actives largely listed as activators; AID 485313; note: % of control where 0% means no effect; nearly all actives have a fitted effect of over 60% in size
#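 Quantitative HTS used a cell-based reporter: Huh7 cells stably bearing the NPC1 promoter upstream of luciferase were treated with compounds for 24 h, and promoter activation was read as luminescence.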
# p53 reactivation – re-activators of mutant p53; H1299 p53-A138V BP100-luciferase reporter, luminescence, 24 h; Potency, µM (highest dose often 92.2 µM), for inactives: at the highest dose activity change, positive = activation, most hits filed as activators; 320,000 tested, 0.063% active; AID 504706; note: % of control where 0% means no effect; nearly all actives have a fitted effect of over 45% in size
#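 p53-null H1299 cells stably carrying temperature-sensitive p53-A138V and a BP100-luciferase reporter were pinned with compounds (4-point, 1:5 series) and held 24 hrs at 37 deg C. Luminescence was read 10 min after detection reagent.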
# Numbers without * were called inactive; ? = inconclusive; nt = not tested or not shown; [ ] = remark or other dose. Calls come from the whole dose curve; as a rule, active = well fitted curve in the direction sought with a large enough effect; inconclusive = small, poorly fitted or top-dose-only effect, or another doubt; inactive = no such curve, though single readings can be large; an effect the other way counts as inactive or inconclusive. Potency is the fitted concentration of half-maximal effect.
SMILES,ELG1 genotox,Rab9 prom act,SMN2 splice enh,FLuc modulator,NPC1 promoter act,p53 reactivation
COc1ccc(O)c(C(=O)c2cc(SCC(=O)O)c3nc4sc5c(c4c(=O)n3c2)CCCC5)c1,4.3%,-3.4%,nt,6.75µM*,2.2%,17.3%
O=C(/C=C/c1ccco1)NC(=S)Nc1ccc(O)c(-c2nc3ccccc3s2)c1,?,-11.7%,-4.8%,-9.0%,-9.8%,13.5%
Cc1cc(Cl)ccc1NC(=O)CN1C(=O)COc2ccc(S(=O)(=O)Nc3ccccc3)cc21,nt,nt,nt,-1.6%,nt,nt
COc1cccc(C(=O)O/N=C(\N)c2ccncc2)c1,?,-1.3%,12.3%,1.35µM*,?,2.2%
CCOC(=O)c1c(S(=O)(=O)N2CCC(C(=O)N3CCN(c4cc(C)ccc4C)CC3)CC2)c(C)n(C)c1C,nt,nt,nt,-8.5%,nt,nt
O=C(Nc1nc2ccccc2[nH]1)C1CCCO1 (centres undefined),15.7%,?,28.8%,?,?,?
COCCN1C(=O)N[C@@H](c2cccc(C(F)(F)F)c2)C(C(C)=O)=C1C,nt,nt,0.6%,nt,nt,nt
O=C(c1ccc(Cl)cc1)c1cnc(Nc2ccccc2Cl)s1,?,1.12µM*,22.4µM*,1.51µM*,1.78µM*,8.5%
O=C(CN1C(=O)c2ccccc2S1(=O)=O)c1ccc2c(c1)OCCCO2,-14.8%,-53.8%,nt,2.13µM*,-40.5%,-13.5%
C=CCSc1ncc(-c2ccccc2)cn1,15.1%,25.7%,10.7%,15.1µM*,23.5%,?
O=c1oc2ccc3ccccc3c2cc1-c1nnc(Nc2ccccc2F)s1,nt,nt,0.9%,-1.5%,nt,nt
CN(C)S(=O)(=O)c1cccc(C(=O)Nc2ccccc2)c1,0.3%,17.7%,6.6%,?,19.6%,?
O=C(NNC(=S)Nc1ccccc1Cl)c1ccccc1Br,3.66µM*,3.98µM*,nt,10.7µM*,2.82µM*,?
CCOCCCNC(=O)c1ccc2c(c1)NC(=O)C(CS(=O)(=O)Cc1ccc(F)cc1Cl)N2 (centres undefined),nt,nt,nt,-7.4%,nt,nt
COc1ccc(-c2nn(CCC(=O)O)cc2CCC(=O)O)cc1,1.3%,7.7%,-2.2%,-1.2%,-1.0%,1.1%
Cc1ccc(Nc2nc(CSc3nnc(-c4ccncc4)n3C)cs2)cc1,?,1.26µM*,nt,0.601µM*,3.16µM*,?
Cc1ccc(-c2cc(C(=O)N3CCN(c4ccc(F)cc4)CC3)c3ccccc3n2)o1,-6.6%,15.9%,14.0%,3.38µM*,2.3%,22.3%
Cc1cc(C)nc(N/N=C/C(Cl)=C/c2ccccc2)n1,?,?,-8.0%,13.5µM*,?,16.7%
COc1ccccc1CNCCSc1nnnn1C,nt,nt,-1.1%,-0.8%,nt,nt
Cc1ccc(NC(=O)Nc2cccs2)cc1,15.6%,2.24µM*,15.8µM*,2.39µM*,2.82µM*,?
CN(C)C=NC(=O)c1cc(C(=O)c2ccc(C(C)(C)C)cc2)c[nH]1,2.91µM*,1.12µM*,3.16µM*,9.53µM*,1.12µM*,15.5%
Cc1cccc(-n2c(CCN3C(=O)c4ccccc4C3=O)nc3ccccc3c2=O)n1,-4.2%,-1.9%,1.9%,-1.2%,6.2%,-0.1%
CCCc1nnc(NC(=O)Cc2coc3cc(C)cc(C)c23)s1,nt,nt,-0.1%,-2.1%,nt,nt
COC(=O)c1ccc2c(=O)n(CCCCCC(=O)NCCc3ccccc3)c(=O)[nH]c2c1,nt,nt,nt,-1.2%,nt,nt
Nc1ccc2nc(-c3cccs3)[nH]c2c1,?,2.51µM*,22.4µM*,10.7µM*,?,?
Cc1cc(O)c(NC(=O)c2ccc(Br)o2)cc1C,?,17.4%,14.1µM*,?,20.1%,?
c1ccc(OCCCc2nc(-c3ccccn3)no2)cc1,18.4µM*,3.7%[1.84 µM],?,?,?,?
CCOc1ccc(OCc2cccc(C(=O)N3CCCCCC3)c2)cc1,?,0.282µM*,1.78µM*,0.536µM*,0.316µM*,-12.1%
COc1ccc(/C=C2\Oc3cc(OC(=O)N4CCOCC4)ccc3C2=O)cc1,-8.0%,-0.5%,nt,6.75µM*,28.2%,0.5%
